Test results published in the supplement of paper PMC12350171.
Counter-ions that a name gives are not always drawn. Values without a mark were called inactive.

Assays:
Conditions in all cases: 20 µM
[1] = system: Haemophilus parainfluenzae; test: growth AUC normalised to DMSO control (fraction of control); higher = less growth inhibition, active = hit call of the paper
In short: (§1)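 Pathogens were passaged twice under anaerobic conditions, then inoculated into pre-reduced mGAM plates at a starting OD578 of 0.01, with compound at 20 μM and 1% DMSO, and sealed with breathable membranes. For Haemophilus parainfluenzae, the medium was supplemented with hemin and NAD. OD578 was read every hour for 24 h in three biological replicates. Growth-curve AUC was calculated by the trapezoidal rule up to the exponential-to-stationary transition and normalised to DMSO controls on the same plate.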

[2] = system: Salmonella enterica typhimurium; test: as above
In short: as §1

Shigella flexneri = test: as above
In short: as §1

Vibrio cholerae = test: as above
In short: as §1

[3] = system: Yersinia pseudotuberculosis; test: as above
In short: as §1

P. vulgatus RND KO = test: growth AUC normalised to DMSO control (median) (fraction of control); higher = less growth inhibition, active = hit call of the paper
In short: (§2)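 In 96-well plates of mGAM seeded at OD578 0.01, strains that had been passaged twice overnight without oxygen were exposed to approved-drug library compounds at 20 μM with 1% DMSO. Hourly OD578 readings were taken for 24 h in an anaerobic incubator. The trapezoidal-rule area under the curve, with curves truncated at entry into stationary phase, was expressed relative to same-plate vehicle wells as the median of three biological replicates.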

P. vulgatus WT = test: as above
In short: as §2

[4] = system: S. enterica typhimurium WT; test: as above
In short: as §2

[5] = system: S. enterica typhimurium tolC KO; test: as above
In short: as §2
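For growth AUC normalised to DMSO control (median) in this document: active when median AUC fell below 0.1.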

Row | Structure (SMILES) | growth AUC normalised to DMSO control [1] | growth AUC normalised to DMSO control [2] | growth AUC normalised to DMSO control (Shigella flexneri) | growth AUC normalised to DMSO control (Vibrio cholerae) | growth AUC normalised to DMSO control [3] | growth AUC normalised to DMSO control (P. vulgatus RND KO) | growth AUC normalised to DMSO control (P. vulgatus WT) | growth AUC normalised to DMSO control [4] | growth AUC normalised to DMSO control [5]
1 | CN(C)[C@@H]1C(=O)C(C(N)=O)=C(O)[C@@]2(O)C(=O)C3=C(O)c4c(O)cccc4[C@@](C)(O)[C@H]3C[C@@H]12 [Tetracycline hydrochloride] | 0.0479 (active) | 0.00376 (active) | 0.0389 (active) | 0.0365 (active) | 0.0501 (active) | 0.0124 (active) | 0.013 (active) | 0.0084 (active) | 0.00234 (active)
2 | O=C1CC[C@@]2(O)[C@H]3Cc4ccc(O)c5c4[C@@]2(CCN3CC2CC2)[C@H]1O5 [Naltrexone hydrochloride dihydrate] | 0.995 | 1 | 0.992 | 1 | 1.01 | 0.994 | 1.02 | 0.993 | 0.998
3 | CN1CCN(C(=O)OC2c3nccnc3C(=O)N2c2ccc(Cl)cn2)CC1 (stereo not drawn) [Zopiclone] | 1.01 | 0.996 | 1 | 0.998 | 0.996 | 0.999 | 1.01 | 0.994 | 0.999
4 | CCC(=O)O[C@@](Cc1ccccc1)(c1ccccc1)[C@@H](C)CN(C)C [Levopropoxyphene napsylate] | 1 | 0.999 | 1.04 | 1 | 1.02 | 1.03 | 1.05 | 1 | 0.995
5 | CC[C@@H](CO)NC(=O)[C@@H]1C=C2c3cccc4[nH]cc(c34)C[C@H]2N(C)C1 [Methylergometrine maleate] | 0.997 | 0.985 | 0.966 | 1.01 | 0.998 | 0.975 | 0.952 | 0.993 | 1
6 | Clc1ccc(C(OCCN2CCCCC2)c2ccccc2)cc1 (stereo not drawn) [Cloperastine hydrochloride] | 0.833 | 0.992 | 1.03 | 0.954 | 1.03 | 1.01 | 1 | 1 | 0.938
7 | CC(Cc1ccc(O)cc1)NCC(O)c1cc(O)cc(O)c1 (stereo not drawn) [Fenoterol hydrobromide] | 0.991 | 1.01 | 0.962 | 1.01 | 0.998 | 1.03 | 1.03 | 1.01 | 1
8 | C[C@]12CC[C@H](O)C[C@@H]1CC[C@@H]1[C@@H]2CC[C@]2(C)C(=O)CC[C@@H]12 [Epiandrosterone] | 1 | 0.987 | 0.99 | 1.19 | 0.997 | 1 | 1.03 | 1 | 0.951
9 | C1CCc2nnnn2CC1 [Pentylenetetrazole] | 1.01 | 0.978 | 1.01 | 1.04 | 0.976 | 1.03 | 1.06 | 1 | 0.986
10 | CCC1(CC)C(=O)C=CNC1=O [Pyrithyldione] | 1.01 | 0.992 | 1 | 1.05 | 1 | 1.01 | 1 | 1.02 | 0.998
11 | CC(=O)OCC(=O)[C@H]1CC[C@H]2[C@@H]3CC[C@H]4C[C@H](O)CC[C@]4(C)[C@H]3C(=O)C[C@]12C [Alfadolone acetate] | 1.26 | 1.01 | 0.99 | 0.987 | 0.992 | 1.04 | 1.05 | 1.01 | 0.941
12 | O=C(CCCN1CCC2(CC1)C(=O)NCN2c1ccccc1)c1ccc(F)cc1 [Spiperone] | 0.953 | 0.978 | 0.978 | 0.917 | 0.985 | 0.98 | 0.988 | 0.995 | 0.979
13 | C[N+]1(C)CCCC(OC(=O)C(O)(c2ccccc2)c2ccccc2)C1 (stereo not drawn) [Mepenzolate bromide] | 0.915 | 1.01 | 0.986 | 0.947 | 1 | 1.02 | 1.05 | 1.01 | 0.996
14 | CC(CCc1ccccc1)NC(C)C(O)c1ccc(O)cc1 (stereo not drawn) [Nylidrin] | 0.988 | 0.987 | 0.994 | 0.983 | 0.993 | 1 | 0.998 | 1 | 0.991
15 | CCn1cc(C(=O)O)c(=O)c2cc3c(cc21)OCO3 [Oxolinic acid] | 0.0639 (active) | 0.0132 (active) | 0.0542 (active) | 0.0353 (active) | 0.0367 (active) | 0.951 | 0.922 | 0.0291 (active) | 0.0105 (active)
16 | N[C@@H]1C[C@H]1c1ccccc1 [Tranylcypromine hydrochloride] | 1.04 | 0.999 | 1 | 1.01 | 0.959 | 1.01 | 1.05 | 1.01 | 1
17 | CCN(C)C(=O)Oc1cccc([C@H](C)N(C)C)c1 [Rivastigmine] | 1.13 | 1.04 | 1.02 | 1.11 | 1.04 | 1.01 | 1.03 | 1.01 | 1.02
18 | CC(=O)O[C@H]1C[C@H](O[C@H]2[C@@H](O)C[C@H](O[C@H]3[C@@H](O)C[C@H](O[C@H]4CC[C@@]5(C)[C@H](CC[C@@H]6[C@@H]5C[C@@H](O)[C@]5(C)[C@@H](C7=CC(=O)OC7)CC[C@]65O)C4)O[C@@H]3C)O[C@@H]2C)O[C@H](C)[C@H]1O[C@@H]1O[C@H](CO)[C@@H](O)[C@H](O)[C@H]1O [Lanatoside C] | 1.04 | 1.01 | 1.01 | 1.02 | 0.984 | 1.01 | 1.06 | 1.01 | 0.997
19 | CC(C)(C)NCC(O)c1cc(Cl)c(N)c(Cl)c1 (stereo not drawn) [Clenbuterol hydrochloride] | 0.984 | 0.958 | 0.979 | 0.992 | 0.993 | 0.981 | 1.01 | 1 | 0.992
20 | C[C@]12CCC(=O)C=C1C=C[C@@H]1[C@@H]2CC[C@@]2(C)[C@H]1CC[C@@]2(O)CCC(=O)O [Canrenoic acid potassium salt] | 0.979 | 0.993 | 0.97 | 1.02 | 0.983 | 1.01 | 0.996 | 1.01 | 1
21 | NCC(CC(=O)O)c1ccc(Cl)cc1 (stereo not drawn) [Baclofen] | 1.04 | 1.01 | 1.01 | 1.01 | 0.992 | 1.02 | 1.07 | 1.02 | 0.999
22 | CN(C)[C@@H]1C(=O)C(C(N)=O)=C(O)[C@@]2(O)C(=O)C3=C(O)c4c(O)cccc4[C@@](C)(O)[C@H]3[C@H](O)[C@@H]12 [Oxytetracycline dihydrate] | 0.0523 (active) | 0.00147 (active) | 0.015 (active) | 0.0278 (active) | 0.0752 (active) | 0.00913 (active) | 0.0112 (active) | 0.0149 (active) | 0.00753 (active)
23 | NCCCNCCSP(=O)(O)O [Amifostine] | 1.02 | 1.02 | 0.99 | 1.01 | 0.992 | 1.02 | 1.07 | 1.02 | 1.01
24 | C[C@]12CCC(=O)C(O)=C1CC[C@@H]1[C@@H]2CC[C@]2(C)C(=O)CC[C@@H]12 [Formestane] | 1.01 | 1.03 | 1 | 1.01 | 0.997 | 0.976 | 0.982 | 0.997 | 0.927
25 | NCCc1c[nH]c2ccc(O)cc12 [Serotonin hydrochloride] | 1.07 | 0.983 | 1.02 | 1.06 | 0.981 | 1.04 | 1.08 | 1 | 0.998
26 | NC(=O)CN1CCCC1=O [Piracetam] | 0.975 | 0.991 | 0.957 | 0.992 | 0.993 | 0.989 | 0.982 | 0.984 | 0.996
27 | C[N+]1([O-])[C@@H]2C[C@@H](OC(=O)[C@H](CO)c3ccccc3)C[C@H]1[C@@H]1O[C@@H]12 (stereo partly drawn) [Scopolamin-N-oxide hydrobromide] | 0.991 | 0.992 | 1.02 | 1.07 | 1.01 | 1.04 | 1.02 | 1.02 | 1.01
